Data as given in PubChem BioAssay (EPA / NIEHS).
Several values for one entry are separate records, joined by “and”; a condition that tells them apart may be missing. Identical values can stand only once. Records with an inconclusive call do not appear. More than one record can exist for a structure, and the calls need not agree. Activity calls are given as the source filed them. The calls were made as follows, unless noted: active = hit-call score of the fitted dose curve at least 0.9, where 1 is the maximum; inconclusive = response in the unintended direction; inactive = score below 0.9.

What was measured:
[1] = read-out: Transforming Growth Factor (TGFA), TGFA (gene 7039); assay: LTEA_HepaRG_TGFA: Life Technologies and Expression Analysis (LTEA) Assay for Transforming Growth Factor (TGFA) using HepaRG (AID 2283532; active = hit-call score of the fitted dose curve at least 0.9, where 1 is the maximum; inactive = score below 0.9); settings: mRNA level, 48 h; actives raise or lower the signal
Summary of the method: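 TGFA transcript quantified by qRT-PCR (Fluidigm arrays) against three housekeeping genes, after 48 hours chemical treatment of HepaRG cells. Top concentration 100 uM with half-log dilutions, 8 points, duplicates, 0.5% DMSO.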

[2] = read-out: Transforming Growth Factor (TGFB1), TGFB1 (gene 7040); assay: LTEA_HepaRG_TGFB1: Life Technologies and Expression Analysis (LTEA) Assay for Transforming Growth Factor (TGFB1) Transporter using HepaRG (AID 2283533; active = hit-call score of the fitted dose curve at least 0.9, where 1 is the maximum; inactive = score below 0.9); settings: mRNA level, 48 h; actives raise or lower the signal
Summary of the method: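 HepaRG, 48 h post-plating, switched to serum-free induction medium; chemicals 100 uM top, half-log, 8 pts, 0.5% DMSO, dup; 48 h exposure; RNA → Fluidigm TaqMan qRT-PCR; norm ACTB/GAPDH/POLR2A; bidirectional fit vs DMSO.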

[3] = read-out: TIMP1, TIMP1 (gene 7076); assay: LTEA_HepaRG_TIMP1: Life Technologies and Expression Analysis (LTEA) Assay for TIMP1 using HepaRG (AID 2283534; active = hit-call score of the fitted dose curve at least 0.9, where 1 is the maximum; inactive = score below 0.9); settings: mRNA level, 48 h; actives raise or lower the signal
Summary of the method: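 Readout is TIMP1 mRNA level measured by qRT-PCR and normalized to three housekeeping genes. Human HepaRG cells were treated for 48 h in duplicate at eight concentrations up to 100 uM (0.5% DMSO); gain or loss fitted against DMSO.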

[4] = read-out: Tumor necrosis factor receptor 1 (TNFRSF1A), TNFRSF1A (gene 7132); assay: LTEA_HepaRG_TNFRSF1A: Life Technologies and Expression Analysis (LTEA) Assay for Tumor necrosis factor receptor 1 (TNFRSF1A) using HepaRG (AID 2283535; active = hit-call score of the fitted dose curve at least 0.9, where 1 is the maximum; inactive = score below 0.9); settings: mRNA level, 48 h; actives raise or lower the signal
Summary of the method: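 Read-out is TNFRSF1A transcript level by TaqMan qRT-PCR, normalized to three housekeeping genes, scored as gain or loss of signal versus 0.5% DMSO. Human HepaRG cells received test chemicals for 48 h at up to 100 uM (half-log series).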

[5] = read-out: Thyroid Hormone Responsive (THRSP), THRSP (gene 7069); assay: LTEA_HepaRG_THRSP: Life Technologies and Expression Analysis (LTEA) Assay for Thyroid Hormone Responsive (THRSP) using HepaRG (AID 2283536; active = hit-call score of the fitted dose curve at least 0.9, where 1 is the maximum; inactive = score below 0.9); settings: mRNA level, 48 h; actives raise or lower the signal
Summary of the method: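 THRSP transcript quantified by Fluidigm qRT-PCR against three housekeeping genes after 48 h chemical exposure of HepaRG cells in serum-free induction medium; eight-point half-log series, top 100 uM, 0.5% DMSO vehicle, duplicate wells.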

[6] = read-out: Cellular tumor antigen p53 (Homo sapiens) (UniProt P04637); assay: LTEA_HepaRG_TP53: Life Technologies and Expression Analysis (LTEA) Assay for Tumor Protein P53 (TP53) using HepaRG (AID 2283537; active = hit-call score of the fitted dose curve at least 0.9, where 1 is the maximum; inactive = score below 0.9); settings: mRNA level, 48 h; actives raise or lower the signal
Summary of the method: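 TP53 transcript measured by qRT-PCR, normalized to three housekeeping genes, after 48 h treatment of human HepaRG cultures with chemicals from 100 uM downward in half-log steps (0.5% DMSO vehicle, serum-free induction medium). Up- or down-regulation fitted against DMSO.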

[7] = read-out: UDP glucuronosyltransferase (UGT1A1), UGT1A1 (gene 54658); assay: LTEA_HepaRG_UGT1A1: Life Technologies and Expression Analysis (LTEA) Assay for UDP glucuronosyltransferase (UGT1A1) using HepaRG (AID 2283538; active = hit-call score of the fitted dose curve at least 0.9, where 1 is the maximum; inactive = score below 0.9); settings: mRNA level, 48 h; actives raise or lower the signal
Summary of the method: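 Cells are plated, cultured 48 h, switched to serum-free induction medium, then dosed 48 h at eight concentrations (max 100 uM, 0.5% DMSO). RNA is isolated and UGT1A1 expression measured by qRT-PCR; changes versus DMSO are fitted in both directions.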

[8] = read-out: UDP glucuronosyltransferase (UGT1A6), UGT1A6 (gene 54578); assay: LTEA_HepaRG_UGT1A6: Life Technologies and Expression Analysis (LTEA) Assay for UDP glucuronosyltransferase (UGT1A6) using HepaRG (AID 2283539; active = hit-call score of the fitted dose curve at least 0.9, where 1 is the maximum; inactive = score below 0.9); settings: mRNA level, 48 h; actives raise or lower the signal
Summary of the method: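 HepaRG, 48 h post-plating switch to serum-free induction medium; chemical 48 h, 100 uM top, half-log x8, duplicate, 0.5% DMSO. Phenobarbital 1mM induction control. UGT1A6 mRNA by TaqMan qRT-PCR; gain/loss fit vs DMSO.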

[9] = read-out: X-box binding protein 1 (XBP1), XBP1 (gene 7494); assay: LTEA_HepaRG_XBP1: Life Technologies and Expression Analysis (LTEA) Assay for X-box binding protein 1 (XBP1) using HepaRG (AID 2283540; active = hit-call score of the fitted dose curve at least 0.9, where 1 is the maximum; inactive = score below 0.9); settings: mRNA level, 48 h; actives raise or lower the signal
Summary of the method: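 Transcript levels of XBP1, measured by qRT-PCR and normalised to three housekeeping genes, were fitted bidirectionally relative to 0.5% DMSO controls. Human HepaRG cells received eight-point half-log dilutions from 100 uM for 48 h.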

[10] = LTEA_HepaRG_LDH_cytotoxicity: Cytotoxicity Assessment in the Life Technologies and Expression Analysis (LTEA) Assay (AID 2283563);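 as to AC50: LDH activity released into spent culture medium as a marker of cell death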
Summary of the method: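 Cells were thawed and plated for 48 h. Medium was then replaced with serum-free induction medium. Chemicals (8 half-log points, maximum 100 uM, 0.5% DMSO) were added in duplicate for 48 h, after which spent medium was assayed for LDH.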

[11] = ATG_XTT_Cytotoxicity: Cytotoxicity Assessment in the Attagene TRANS-FACTORIAL HepG2 Assay (AID 2283584);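 as to AC50: cells exposed to compound for 24 h before reading; active means loss of viability signal versus DMSO baseline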
Summary of the method: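 Cells: human HepG2, transiently transfected with MRTU reporter constructs. Exposure 24 h. Readout: XTT, cell number. Baseline/neg ctrl DMSO; loss-of-signal scored.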

[12] = TOX21_p53_BLA_p2_viability: Viability Assessment in the Tox21 HCT-116 p53 Agonism Beta-lactamase Assay, Phase 2 (AID 2283591);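 also: compound exposure lasted 16 h at 37 °C; actives lower the ATP signal meaning cytotoxicity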
Summary of the method: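 Cytotoxicity readout: CellTiter-Glo ATP luminescence, 30 min at room temperature, after the beta-lactamase read. Cells were HCT116 exposed 16 h at 37C to compounds pin-transferred at 217-fold dilution from DMSO stocks.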

[13] = TOX21_p53_BLA_p3_viability: Viability Assessment in the Tox21 HCT-116 p53 Agonism Beta-lactamase Assay, Phase 3 (AID 2283593);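 also: cells exposed to compound for 16 h before reading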
Summary of the method: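 Cellular ATP was quantified by CellTiter-Glo luminescence, read after 30 min at room temperature. Beforehand, HCT116 cells (4000/well) received compound 5 h post-seeding, 217-fold diluted from DMSO, then incubated 16 h at 37C.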

[14] = target: Cellular tumor antigen p53 (Homo sapiens) (UniProt P04637); assay: TOX21_p53_BLA_p3_ratio: Tox21 HCT-116 p53 Agonism Beta-lactamase Assay, Ratio, Phase 3 (AID 2283596)
Summary of the method: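 Cells were seeded at 4000/well, rested 5 h at 37C, then dosed with DMSO compound solutions (217-fold dilution) for 16 h. CCF4-AM substrate was loaded for 2 h at room temperature, and the 460/530 nm emission ratio was fitted for gain of signal versus DMSO.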

[15] = TOX21_p53_BLA_p4_viability: Viability Assessment in the Tox21 HCT-116 p53 Agonism Beta-lactamase Assay, Phase 4 (AID 2283597);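 also: hits lower the luminescence signal meaning cytotoxicity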
Summary of the method: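 Readout: ATP luminescence (CellTiter-Glo), measured 30 min after reagent addition at RT. The reagent followed a 2 h CCF4-AM incubation, and the cells had been exposed to compound for 16 h at 37C.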

[16] = target: Cellular tumor antigen p53 (Homo sapiens) (UniProt P04637); assay: TOX21_p53_BLA_p5_ratio: Tox21 HCT-116 p53 Agonism Beta-lactamase Assay, Ratio, Phase 5 (AID 2283599)
Summary of the method: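 Beta-lactamase reporter ratio (blue 460 nm over green 530 nm, 405 nm excitation) after 2 h CCF4-AM loading, in HCT-116 cells exposed 16 h at 37 C to compounds pinned at 217-fold dilution. Increases relative to DMSO baseline scored.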

[17] = TOX21_p53_BLA_p5_viability: Viability Assessment in the Tox21 HCT-116 p53 Agonism Beta-lactamase Assay, Phase 5 (AID 2283600)
Summary of the method: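 Workflow: seed 4000 cells per well, wait 5 h, add compounds (DMSO, 217-fold dilution), incubate 16 h, load CCF4-AM 2 h, add CellTiter-Glo, read luminescence after 30 min.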

[18] = target: Cellular tumor antigen p53 (Homo sapiens) (UniProt P04637); assay: TOX21_p53_BLA_p4_ratio: Tox21 HCT-116 p53 Agonism Beta-lactamase Assay, Ratio, Phase 4 (AID 2283601)
Summary of the method: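 Signal is the blue/green (460nm/530nm) ratio of cleaved versus uncleaved CCF4-AM substrate, read after 2 h substrate loading. Cells were HCT116 carrying the p53-responsive beta-lactamase reporter, dosed 16 h at 37C, 5% CO2; CellTiter-Glo measured in parallel.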

[19] = Tanguay_ZF_120hpf_MORT_legacy: (Legacy) Oregon State University Tanguay Lab 120 Hour Post-fertilization zebrafish Assay for Mortality (AID 2283633);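 as to AC50: fitted as increase in binary mortality versus DMSO negative control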
Summary of the method: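 5D WT zebrafish, chorion removed 4 hpf; 1 embryo/well from 6 hpf; static exposure to 120 hpf, 28C, dark, sealed. Final DMSO 0.64%. Readout: binary mortality, brightfield, 24 + 120 hpf; DMSO as negative control.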

[20] = target: Cellular tumor antigen p53 (Homo sapiens) (UniProt P04637); assay: TOX21_p53_BLA_p2_ratio: Tox21 HCT-116 p53 Agonism Beta-lactamase Assay, Ratio, Phase 2 (AID 2283592)
Summary of the method: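 Plated HCT116 p53-bla cells (4000/well) received compound after 5 h, then 16 h at 37C/5% CO2. CCF4-AM added, 2 h RT. Ratio of 460 to 530 nm emission taken as the p53 reporter signal.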

Measured: AC50

Sequence of Cellular tumor antigen p53 (Homo sapiens) (P04637 whole entry, looked up): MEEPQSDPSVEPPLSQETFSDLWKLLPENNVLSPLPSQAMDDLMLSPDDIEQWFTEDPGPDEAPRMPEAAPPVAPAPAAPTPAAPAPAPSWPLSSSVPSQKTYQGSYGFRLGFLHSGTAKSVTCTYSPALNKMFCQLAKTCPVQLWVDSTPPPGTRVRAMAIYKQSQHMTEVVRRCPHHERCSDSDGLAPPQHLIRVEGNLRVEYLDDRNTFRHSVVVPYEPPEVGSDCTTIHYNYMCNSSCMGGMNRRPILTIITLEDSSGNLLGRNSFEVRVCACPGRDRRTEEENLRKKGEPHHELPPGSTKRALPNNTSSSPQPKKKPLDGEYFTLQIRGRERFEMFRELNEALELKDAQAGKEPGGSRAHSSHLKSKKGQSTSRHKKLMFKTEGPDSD

CCC[CH2][Sn]([Cl])([CH2]CCC)[CH2]CCC
active: [1] 50 µM | [4] 50 µM | [5] 2.84 µM | [6] 11.6 µM | [7] 3.12 µM | [8] 12.6 µM | [10] 2.98 µM | [11] 1.8 µM | [12] 1.22 µM and 1.04 µM | [13] 921 nM and 958 nM | [14] 25.6 µM and 28.6 µM | [15] 917 nM and 983 nM | [16] 36.5 µM and 31.8 µM | [17] 1.52 µM | [18] 27.7 µM and 25.6 µM
inactive: [2] | [3] | [9] | [11]

O=C(N[C@H](c1ccccc1)[C@@H]1CN2CCC1CC2)c1c(Cl)ccc(C(F)(F)F)c1Cl
inactive: [5] | [6] | [12] | [16] | [17]
active: [1] 46.2 µM | [2] 46.2 µM | [3] 64.9 µM | [4] 73.9 µM | [7] 63.8 µM | [8] 68.2 µM | [9] 73.9 µM | [10] 51.9 µM | [18] 127 µM

Cn1cc(-c2ccccc2)c(=O)c(-c2cccc(C(F)(F)F)c2)c1
active: [7] 8.71 µM | [9] 15 µM
not listed: [13] | [15] | [17] | [19] | [20]
inactive: all other assays above

C=CCc1ccc2c(c1)OCO2
not listed: [11] | [20]
inactive: all other assays above

O=C(Oc1ccc(Br)cc1)N1CCN2CCC1CC2
active: [5] 34.8 µM
not listed: [10] | [11] | [14] | [16] | [20]
inactive: all other assays above

COc1cc(C=O)cc2c1[C@H](COC(N)=O)[C@]1(OC(C)=O)ON2C[C@H]2[C@@H]1N2C(C)=O
active: [1] 1.46 µM | [2] 3.38 µM | [3] 2.63 µM | [7] 24.6 µM | [10] 1.54 µM | [20] 0.249 µM | [14] 560 nM | [16] 546 nM | [18] 0.304 µM
not listed: [17] | [19]
inactive: all other assays above

CN(C)C(=O)Nc1ccc(Cl)cc1
active: [7] 30.8 µM
not listed: [8] | [19]
inactive: all other assays above

CC(C)(OOC(C)(C)c1ccccc1)c1ccccc1
active: [7] 24.4 µM
not listed: [12] | [14] | [19] | [20]
inactive: all other assays above

N#CC(Br)(Br)C(N)=O
active: [15] 70.2 µM
not listed: [12] | [16] | [20]
inactive: all other assays above

Clc1ccc(C(c2ccc(Cl)cc2)C(Cl)Cl)cc1
active: [5] 90.5 µM | [7] 6.66 µM | [12] 59.6 µM and 33.7 µM | [20] 68 µM | [13] 79.1 µM and 50.6 µM | [14] 48400 nM | [15] 63.4 µM and 46.7 µM | [16] 89.8 µM and 85.4 µM | [17] 81.2 µM and 73.1 µM | [18] 78.4 µM and 79.1 µM
inactive: [1] | [2] | [3] | [4] | [6] | [8] | [9] | [10] | [11] | [20] | [14]

c1ccc2c(c1)-c1cccc3cccc-2c13
active: [7] 16.1 µM
not listed: [10] | [17] | [20]
inactive: all other assays above

OCCCl
not listed: [11] | [12] | [15] | [16] | [17] | [18] | [19]
inactive: all other assays above

Oc1ccc2ccc3cccc4ccc1c2c34
active: [19] 35.6 µM
not listed: [8] | [20]
inactive: all other assays above

CN(C)[C@@H]1C(=O)C(C(N)=O)=C(O)[C@@]2(O)C(=O)C3=C(O)c4c(O)cccc4[C@@](C)(O)[C@H]3C[C@@H]12
not listed: [8] | [11] | [19]
inactive: all other assays above
